The values below come from PubChem BioAssay (NCI).

SMILES strings stand for the structures. This is part of a sample that, as a whole, favours compounds with a hit. Of some 83,000 tested, about 20% had one in any assay.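 Compound tested at a single concentration for 48 hours in 96-well plates; a percent growth value below 10 was scored as active.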 A number with no mark means an inactive call. Activity calls are given as the source filed them.

Test in all cases: NCI-60 one-dose screen, 48 h (100 = growth as untreated, 0 = no growth, -100 = all killed)
One assay deals with HCT-15 colon. Particulars: 10 µM unless noted.
The next assay relates to HT29 colon. The settings on record: 10 µM unless noted.
Another assay deals with SNB-75 CNS. The settings on record: 10 µM unless noted.
The subject of another assay is SNB-19 CNS. Particulars: 10 µM unless noted.
In a further assay the test system is U251 CNS. Particulars: 10 µM unless noted.
In another assay the test system is PC-3 prostate. Particulars: 10 µM unless noted.
Another assay deals with SK-MEL-5 melanoma. Particulars: 10 µM unless noted.
A further assay has as its system UACC-62 melanoma. The settings on record: 10 µM unless noted.
The next assay deals with LOX IMVI melanoma. The settings on record: 10 µM unless noted.
The next assay has as its system SK-MEL-28 melanoma. Particulars: 10 µM unless noted.
The subject of a further assay is SK-MEL-2 melanoma. Particulars: 10 µM unless noted.
For another assay, the system named is EKVX NSCLC. Particulars: 10 µM.
The next assay relates to SN12C renal. Particulars: 10 µM unless noted.
Another assay concerns UO-31 renal. The settings on record: 10 µM unless noted.
The test system of another assay is TK-10 renal. Particulars: 10 µM unless noted.
Another assay relates to ACHN renal. Particulars: 10 µM unless noted.
The next assay relates to CAKI-1 renal. The settings on record: 10 µM unless noted.
The next assay deals with CCRF-CEM leukemia. Particulars: 10 µM.
The next assay concerns MOLT-4 leukemia. Particulars: 10 µM unless noted.
Another assay concerns A498 renal. The settings on record: 10 µM unless noted.

In the case of `CCOC(=O)C1C(=O)C(=O)N(C(C)C)C1C(=O)OCC` (centres undefined), the growth with HCT-15 colon is 94.1%; with HT29 colon, 98.2%; in the assay with SNB-75 CNS, 85.9%; in the assay with SNB-19 CNS, 97.3%; with U251 CNS, 107%; in the assay on PC-3 prostate, 97.8%. Also, the growth was 103% with SK-MEL-5 melanoma; 96.4% in the assay with UACC-62 melanoma; 102% in the assay with LOX IMVI melanoma; 108% in the assay on SK-MEL-28 melanoma; 113% in the assay on SK-MEL-2 melanoma; 106% in the assay with EKVX NSCLC. For the same molecule, the growth was 94.4% in the assay with SN12C renal; 86.2% with UO-31 renal; 99.1% in the assay on TK-10 renal; 94.3% with ACHN renal; 105% in the assay on CAKI-1 renal; 110% in the assay on CCRF-CEM leukemia. In addition, in the assay with MOLT-4 leukemia, the growth is 122%.

On to `C=C[C@]1(C)C=C2C(=O)[C@@]3(O)OC[C@@]4(CCCC(C)(C)C43O)C2(O)C(O)C1` (some centres undefined), for which the growth is 12.9% with HCT-15 colon; -68.6% (active) in the assay with HT29 colon; 69.6% in the assay on SNB-75 CNS; 99.3% in the assay with SNB-19 CNS; 53.9% in the assay on U251 CNS; 55.2% in the assay on PC-3 prostate. Further, the growth in the assay with SK-MEL-5 melanoma was 91.6%; with UACC-62 melanoma, 86.3%; with LOX IMVI melanoma, 12.2%; in the assay on SK-MEL-28 melanoma it was 47.2%; in the assay with SK-MEL-2 melanoma it was -0.387% (active); in the assay with EKVX NSCLC, 91.2%. The growth in the assay on SN12C renal is 93.2%; with UO-31 renal, 33.8%; in the assay with TK-10 renal it was -68.2% (active); in the assay on ACHN renal, 3.59% (active); in the assay with CAKI-1 renal it was 10.8%; with A498 renal, 99.4%. Besides, the growth in the assay on MOLT-4 leukemia was 78%.

On to `CCCCCCCCCCCCCCCC[n+]1cccc(C#N)c1`, for which the growth was 13.1% in the assay with HCT-15 colon; 27.1% in the assay on HT29 colon; 74.8% with SNB-75 CNS; 26.4% with SNB-19 CNS; 29.7% in the assay on U251 CNS; 25.1% in the assay on PC-3 prostate. Besides, the growth was 58.3% in the assay on SK-MEL-5 melanoma; 83.9% in the assay with UACC-62 melanoma; 12.4% in the assay on LOX IMVI melanoma; 83% in the assay with SK-MEL-28 melanoma; 97.7% in the assay with SK-MEL-2 melanoma; 98% in the assay with EKVX NSCLC. The growth with SN12C renal was 96.9%; in the assay with UO-31 renal, 67.6%; in the assay with TK-10 renal it was 69.3%; in the assay on ACHN renal it was 39.2%; with CAKI-1 renal, 73%; in the assay with CCRF-CEM leukemia, -26% (active). Further, the growth in the assay on MOLT-4 leukemia is -13.3% (active).

For `CCCCCCCCCCCCc1ccc([N+](CC)(CC)CC)cc1`, the growth is 96% in the assay with HCT-15 colon; 39.3% with HT29 colon; 33.5% in the assay with SNB-75 CNS; 31.7% with SNB-19 CNS; 29.6% with U251 CNS; 25.1% in the assay with PC-3 prostate. The growth with SK-MEL-5 melanoma is -75.5% (active); with UACC-62 melanoma, 11.1%; in the assay on LOX IMVI melanoma it was 32.9%; with SK-MEL-28 melanoma it was 28.9%; in the assay with SK-MEL-2 melanoma, 42.7%; with EKVX NSCLC it was 41%. Also, the growth is 33.5% in the assay on SN12C renal; 78.7% in the assay on UO-31 renal; 67.1% in the assay on TK-10 renal; 85% with ACHN renal; 88.7% with CAKI-1 renal; 33% in the assay with CCRF-CEM leukemia. Also, the growth with MOLT-4 leukemia was 51.9%.

Take `COc1ccc(CNCCCN2C(=O)c3ccc4c5c(ccc(c35)C2=O)C(=O)N(CCCNCc2ccc(OC)c(OC)c2OC)C4=O)c(OC)c1OC`: the growth in the assay with HCT-15 colon is -63.7% (active); with HT29 colon, -76.4% (active); in the assay on SNB-75 CNS, -96.8% (active); in the assay with SNB-19 CNS, -79.5% (active); with U251 CNS, -94.2% (active); in the assay with PC-3 prostate, -71.9% (active). In addition, the growth in the assay on SK-MEL-5 melanoma was -97.9% (active); in the assay with UACC-62 melanoma, -78.4% (active); in the assay on LOX IMVI melanoma, -84.7% (active); in the assay on SK-MEL-28 melanoma, -92.9% (active); in the assay with SK-MEL-2 melanoma, -88.4% (active); in the assay on EKVX NSCLC, -77.2% (active). The growth in the assay on SN12C renal was -90.8% (active); in the assay on UO-31 renal, -91.5% (active); with TK-10 renal, -84.7% (active); with ACHN renal, -90.3% (active); with CAKI-1 renal, -52.5% (active); with CCRF-CEM leukemia, -34% (active). Also, the growth in the assay with MOLT-4 leukemia was -43.9% (active).

Consider `COc1ccc(/C(=C(\c2ccccc2)[N+](=O)[O-])c2ccc(OCCN3CCCC3)cc2)cc1`, for which the growth is 6.54% (active) with HCT-15 colon; 9.77% (active) in the assay with HT29 colon; 76% with SNB-75 CNS; 87.8% in the assay on SNB-19 CNS; 74.1% in the assay with U251 CNS; 69.4% in the assay on PC-3 prostate. Moreover, the growth was -78.2% (active) in the assay on SK-MEL-5 melanoma; 38.4% in the assay with UACC-62 melanoma; -20.1% (active) in the assay with LOX IMVI melanoma; -10.3% (active) with SK-MEL-28 melanoma; 79.4% in the assay on SK-MEL-2 melanoma; 96.9% in the assay on EKVX NSCLC. For the same molecule, the growth with SN12C renal was 83.4%; in the assay on UO-31 renal, 28.1%; in the assay on TK-10 renal, 80.4%; with ACHN renal, 75.4%; in the assay on CAKI-1 renal, 76.9%; in the assay on CCRF-CEM leukemia, 67.6%. Further, the growth in the assay on MOLT-4 leukemia is 71.9%.
